Screening results deposited in PubChem by Broad Institute.
This is a sample that favours compounds with a hit; in the whole collection about 1.8% have one here.
LGR2 inh = Drosophila LGR2 receptor signaling inhibition | HEK293 LGR2, CRE-luciferase, bursicon-stimulated, 4 h | inhibition, % at 9.99 µM | hit rate 0.35% among 380,000;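 active = drop in luminescence signal, shown as inhibition above about 50% in the replicate tests, limit read from the data, passing the limit was not always enough; inconclusive = probably only some replicates passing the limit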;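 note: agonist challenge used bursicon conditioned medium at about half maximal strength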
PAX8 inh HTS = PAX8 transcriptional activity inhibition | RMG-I TPO-luciferase reporter, SteadyGlo, 24 h | inhibition, % at 12.6 µM | hit rate 1.2% among 360,000;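 active = mean replicate inhibition at least 60% with every replicate also reaching 60%; inconclusive = only one of the two criteria is met; inactive = mean below 60% and not all replicates reaching 60%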;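 note: luciferase light reporting Pax8 driven TPO promoter activity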
EWS-Fli inh = blocks EWS/Fli oncoprotein-driven transcription; A673 NR0B1-luciferase reporter, viability-normalised; inhibition, % at 12.6 µM; hit rate 0.67% among 350,000;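 active = mean inhibition of at least 50% after viability correction, with every replicate also passing that limit; inconclusive = mean reaches 50% but only one of two replicates passes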;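 note: firefly luciferase signal divided by Alamar Blue viability fluorescence both relative to DMSO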
CFTR F508del cor = correctors of CFTR F508del function in bronchial epithelial cells; activity (quench increase), % at 7.58 µM; hit rate 0.36% among 350,000; CFBE cells, YFP halide quenching; stimulated with forskolin plus potentiator P3; % fluorescence drop versus neutral controls;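 active = mean added fluorescence quench of at least 8% versus neutral control, with both replicates also reaching 8%; inconclusive = only one of the mean or replicate conditions met; inactive = mean below 8% and not both replicates reaching 8%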;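 note: cells transiently co-express mutant CFTR-F508del with the halide-sensitive YFP; corrector assay measuring rescue of mutant channel to the surface after 24 h compound exposure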
Large screens that a line does not name were inactive; ! = not confirmed by another sample.

COc1ccc(Nc2cc(C)nc3ccc(C)cc23)cc1	none
COc1cc(CN2C[C@@H]3N[C@H](C2)C3c2ccc(-c3ccccc3C)cc2)cc(OC)c1 (some centres not stated)	PAX8 inh HTS 72.8!
COCc1cccc(-c2csc(C(NC(C)=O)c3cccc(F)c3)n2)c1 (configuration not stated)	none
Brc1ccc(-n2cc(-c3ccccc3)c3c(NN4CCOCC4)ncnc32)cc1	PAX8 inh HTS 95
COc1ccc(NC(=S)NCCCN2CCCC2)cc1	none
C[C@H]1CN([C@@H](C)CO)S(=O)(=O)c2ccc(C3=CCCCC3)cc2O[C@@H]1CN(C)C(=O)Cc1ccncc1	CFTR F508del cor 8.5
CCOc1c(C(=O)CC)cc2c(C)cc(=O)oc2c1C	none (no result: LGR2 inh, EWS-Fli inh, CFTR F508del cor)
Cc1ccc(S(=O)(=O)N(C)C[C@@H]2OCCCC[C@H](C)Oc3ccc(NS(=O)(=O)c4ccc(F)cc4)cc3C(=O)N([C@H](C)CO)C[C@H]2C)cc1	PAX8 inh HTS 87.0
C[C@@H]1CCCCO[C@@H](CN(C)Cc2ccc(C(F)(F)F)cc2)[C@H](C)CN([C@@H](C)CO)C(=O)c2cc(NC(=O)Nc3ccc4c(c3)OCO4)ccc2O1	PAX8 inh HTS 71.6
C=C(C(=O)c1ccccc1)C(CC(=O)c1ccccc1)c1ccccc1 (configuration not stated)	LGR2 inh inconclusive, PAX8 inh HTS 102 (no result: EWS-Fli inh, CFTR F508del cor)
O=C(C[C@@H]1CC[C@H](NC(=O)C2CCOCC2)[C@H](CO)O1)NCc1ccccc1Cl	none
CC1=CC(=O)C=C(C)C1=NOS(=O)(=O)c1ccccc1	none (no result: PAX8 inh HTS, EWS-Fli inh, CFTR F508del cor)
COc1cccc(S(=O)(=O)N2CCCCN3[C@H](CO)[C@H](c4ccc(-c5cccnc5)cc4)[C@@H]3C2)c1	none
O=C(Nc1ccnn1C1CCN(Cc2ccccc2)CC1)C1CCOC1 (configuration not stated)	none
COC(=O)C1=CN(c2ccc3c(c2)OCO3)C(N)=C(C#N)C1c1ccc(-c2ccccc2)cc1 (configuration not stated)	EWS-Fli inh 66.9
CC(C1CC1)N(Cc1ccccc1)C(=S)Nc1cccc(C(F)(F)F)c1 (configuration not stated)	PAX8 inh HTS 118.1
CCOC(=O)[C@]12CCCC=C1N(Cc1cccc3ccccc13)C(=O)[C@H](CC(=O)N1CCN(C(=O)c3ccco3)CC1)C2	PAX8 inh HTS 84.5
CCOc1ccc(C(=O)C[n+]2ccc(C(=O)NCCO)cc2)cc1	none
C[C@@H]1CCCCO[C@@H](CN(C)Cc2ccc(Cl)c(Cl)c2)[C@@H](C)CN([C@@H](C)CO)C(=O)c2cc(NC(=O)c3ccccc3)ccc2O1	PAX8 inh HTS 66
C[C@@H]1CCCCO[C@H](CN(C)Cc2ccc(Cl)c(Cl)c2)[C@@H](C)CN([C@@H](C)CO)C(=O)c2cc(NC(=O)Cc3ccccc3)ccc2O1	PAX8 inh HTS 96
O=C(C1CCC1)N1CC(=O)N2[C@H](C1)[C@H](c1ccc(C#Cc3cccc(F)c3)cc1)[C@@H]2CO	PAX8 inh HTS 81
Cc1ccc(S(=O)(=O)N2C[C@H]3n4c(=O)ccc(=O)n4C[C@H](OC(=O)NCc4ccco4)[C@@]3(O)C2)cc1	none
CN(C)c1cccc(/C=C(\C#N)c2ccccc2)c1	EWS-Fli inh 55
c1ccc(CN(Cc2ccccc2)C(c2ccnc3ccccc23)c2nnnn2-c2ccc3c(c2)OCCO3)cc1 (configuration not stated)	none
C[C@H]1CN([C@@H](C)CO)S(=O)(=O)c2ccc(C3=CCCCC3)cc2O[C@H]1CN(C)C(=O)Cc1ccncc1	none
CCC1CCCCN1S(=O)(=O)c1ccc(NC(=O)CSc2ncccc2C(=O)O)cc1 (configuration not stated)	none (no result: PAX8 inh HTS, EWS-Fli inh, CFTR F508del cor)
Oc1c(CN2CCCCC2)cc(COCc2ccccc2)c2cccnc12	PAX8 inh HTS 64 (no result: LGR2 inh, EWS-Fli inh, CFTR F508del cor)
COc1ccc(S(=O)(=O)N(C(=O)C(C)C)c2ccc3oc(=O)sc3c2)cc1	CFTR F508del cor 11.1 (no result: PAX8 inh HTS)
C[C@@H]1CN([C@H](C)CO)C(=O)c2cc(NC(=O)Nc3cccc4ccccc34)ccc2O[C@@H]1CN(C)Cc1ccc(C(F)(F)F)cc1	none (no result: PAX8 inh HTS)
COc1ccc(-c2nc(-c3cccs3)no2)cc1	LGR2 inh 80.6, EWS-Fli inh 82.5
CCCCc1ccc(NC(=O)c2cnccn2)cc1	LGR2 inh 64.8
c1ccc2nc(-c3nc4ccccc4o3)ccc2c1	LGR2 inh 85.3 (no result: PAX8 inh HTS, EWS-Fli inh, CFTR F508del cor)
CCOc1ccc(C(=O)N[C@H](C(=O)Nc2cccc(S(=O)(=O)N3CCCCC3)c2)C(C)C)cc1	CFTR F508del cor 14.7
CCN(C(=O)COC(=O)/C=C/c1nc2ccccc2s1)c1c(N)n(Cc2ccccc2)c(=O)[nH]c1=O	none
CC(=O)NS(=O)(=O)c1ccc(NC(=O)COc2ccc(C(=O)c3ccccc3)cc2)cc1	PAX8 inh HTS 75.3
CC(C)C(=O)N(c1ccc2oc(=O)sc2c1)S(=O)(=O)c1ccccc1	none (no result: PAX8 inh HTS)
CC1CC(C)CN(C(=O)/C=C/c2ccc(S(=O)(=O)N3CCOCC3)cc2)C1 (configuration not stated)	CFTR F508del cor 8.4
CCCCCOP(=O)(c1ccccc1)c1ccccc1	PAX8 inh HTS 95
COc1ccc(NC(=O)Nc2ccc3c(c2)C(=O)N([C@H](C)CO)C[C@H](C)[C@H](CN(C)Cc2ccc(C(F)(F)F)cc2)OCCCC[C@H](C)O3)cc1	PAX8 inh HTS 99.1
COc1ccc(NC(=O)Cc2cccc(F)c2)cc1S(=O)(=O)Nc1ccccc1Cl	none
CCc1ccc(NC(=O)c2cnn3ccccc23)cc1	PAX8 inh HTS 82, EWS-Fli inh 71 (no result: LGR2 inh)
Cc1c(Cc2ccccc2)sc(NC(=O)c2ccco2)c1C(N)=O	none (no result: PAX8 inh HTS, EWS-Fli inh, CFTR F508del cor)
Cc1cc(=O)oc2cc(OCC(=O)Nc3nccs3)ccc12	none (no result: EWS-Fli inh)
Cc1ccc(C(=O)NCCc2cccs2)cc1	LGR2 inh 75.4, EWS-Fli inh 63.7
COC(=O)c1cc2c(c3c4ccccc4n(S(C)(=O)=O)c13)C(=O)N(Cc1ccccc1)C2	none
C[n+]1c2n(c3ccccc31)N=C(c1ccc(-c3ccccc3)cc1)CS2	PAX8 inh HTS 95.7
CC1=C(C(=O)N(C)C)CC(CC(=O)NCc2cccc3ccccc23)C(=O)N1CCCN1CCCC1=O (configuration not stated)	CFTR F508del cor 8.3
Cc1sc(NC(=O)CSc2ncn(-c3ccccc3)n2)nc1-c1ccccc1	none (no result: LGR2 inh, EWS-Fli inh, CFTR F508del cor)
C[C@@H]1CN([C@@H](C)CO)S(=O)(=O)c2ccc(C#Cc3cccc(F)c3)cc2O[C@H]1CN(C)C(=O)NC1CCCCC1	none
O=C(NCCc1ccccn1)C1CCN(S(=O)(=O)c2ccc3ccccc3c2)CC1	none (no result: LGR2 inh)
CCCn1nc(NC(=O)C(C)(C)C)c2cc3cc(OC)ccc3nc21	none
COc1ccc(/C=N/NC(=O)c2cc3c(OC)ccc(OC)c3[nH]2)cc1O	none
CC1=C(C(=O)N(C(C)C)C(C)C)CC(CC(=O)NCc2cccc3ccccc23)C(=O)N1CCCN1CCCC1=O (configuration not stated)	none
CCCCCCN1C=CC(=C2C(=O)c3ccccc3C2=O)C=C1	LGR2 inh 94, PAX8 inh HTS 67, EWS-Fli inh 79
